# According to the supplement of paper PMC8728848:
# Shown is part of a subset that was picked to be rich in the strongest signals.
# What was measured:
# Assay in all cases: glycan array binding signal (z-score within array); higher = stronger binding
# Settings in all cases: glycan notation: IUPAC condensed, linker removed
# [1] = molecular target: Fuc(a1-2)Gal6S(b1-3)GlcNAc
# Outline: (§1)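 The Consortium for Functional Glycomics database supplied 3228 glycan arrays, of which those lacking an available protein sequence were dropped. The binding signal, a within-array Z-score, was averaged across arrays of the same protein sequence and across linkers. Negative scores can be read as non-binding.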
# [2] = molecular target: Fuc(a1-2)[Gal(a1-3)]Gal(b1-3)GlcNAc(b1-2)Man(a1-3)[Fuc(a1-2)[Gal(a1-3)]Gal(b1-3)GlcNAc(b1-2)Man(a1-6)]Man(b1-4)GlcNAc(b1-4)[Fuc(a1-6)]GlcNAc
# Outline: as §1
# [3] = molecular target: Fuc(a1-2)[Gal(a1-3)]Gal(b1-3)GlcNAc(b1-3)GalNAc
# Outline: as §1
# [4] = molecular target: Fuc(a1-2)[Gal(a1-3)]Gal(b1-4)GlcNAc(b1-2)Man(a1-3)[Fuc(a1-2)[Gal(a1-3)]Gal(b1-4)GlcNAc(b1-2)Man(a1-6)]Man(b1-4)GlcNAc(b1-4)GlcNAc
# Outline: as §1
# [5] = molecular target: Fuc(a1-2)[Gal(a1-3)]Gal(b1-4)GlcNAc(b1-2)Man(a1-3)[Fuc(a1-2)[Gal(a1-3)]Gal(b1-4)GlcNAc(b1-2)Man(a1-6)]Man(b1-4)GlcNAc(b1-4)[Fuc(a1-6)]GlcNAc
# Outline: as §1
# [6] = molecular target: Fuc(a1-2)[Gal(a1-3)]Gal(b1-4)[Fuc(a1-3)]GlcNAc(b1-3)GalNAc
# Outline: as §1
# [7] = molecular target: Fuc(a1-2)[GalNAc(a1-3)]Gal(b1-3)GlcNAc(b1-2)Man(a1-3)[Fuc(a1-2)[GalNAc(a1-3)]Gal(b1-3)GlcNAc(b1-2)Man(a1-6)]Man(b1-4)GlcNAc(b1-4)GlcNAc
# Outline: as §1
# Fuc(a1-3)GlcNAc = molecular target: Fuc(a1-3)GlcNAc
# Outline: as §1
# [8] = molecular target: Fuc(a1-3)[Gal3S(b1-4)]GlcNAc
# Outline: as §1
# [9] = molecular target: Gal(a1-3)Gal(b1-3)GlcNAc(b1-6)GalNAc
# Outline: as §1
# [10] = molecular target: Gal(a1-4)Gal(b1-4)GlcNAc(b1-2)Man(a1-3)[Gal(a1-4)Gal(b1-4)GlcNAc(b1-2)Man(a1-6)]Man(b1-4)GlcNAc(b1-4)GlcNAc
# Outline: as §1
# Gal(b1-3)GalNAc(b1-3)Gal = molecular target: Gal(b1-3)GalNAc(b1-3)Gal
# Outline: as §1
# [11] = molecular target: Gal(b1-3)GlcNAc(b1-3)Gal(b1-4)GlcNAc(b1-2)Man(a1-3)[Gal(b1-3)GlcNAc(b1-3)Gal(b1-4)GlcNAc(b1-2)Man(a1-6)]Man(b1-4)GlcNAc(b1-4)GlcNAc
# Outline: as §1
# [12] = molecular target: Gal(b1-4)GlcNAc(a1-6)Gal(b1-4)GlcNAc
# Outline: as §1
# [13] = molecular target: Gal(b1-4)GlcNAc(b1-2)Man(a1-3)[Gal(b1-4)GlcNAc(b1-2)][GlcNAc(b1-4)]Man(b1-4)GlcNAc(b1-4)GlcNAc
# Outline: as §1
# [14] = molecular target: Gal(b1-4)GlcNAc(b1-2)Man(a1-3)[Man(a1-6)]Man(b1-4)GlcNAc(b1-4)GlcNAc
# Outline: as §1
# [15] = molecular target: Gal(b1-4)GlcNAc(b1-2)[Gal(b1-4)GlcNAc(b1-6)]Man(a1-6)[GlcNAc(b1-4)][Gal(b1-4)GlcNAc(b1-2)Man(a1-3)]Man(b1-4)GlcNAc(b1-4)GlcNAc
# Outline: as §1
# [16] = molecular target: Gal(b1-4)GlcNAc(b1-3)Gal(b1-4)GlcNAc(b1-2)Man(a1-3)[Gal(b1-4)GlcNAc(b1-3)Gal(b1-4)GlcNAc(b1-2)Man(a1-6)]Man(b1-4)GlcNAc(b1-4)[Fuc(a1-6)]GlcNAc
# Outline: as §1
# [17] = molecular target: Gal(b1-4)GlcNAc(b1-3)Gal(b1-4)GlcNAc(b1-3)Gal(b1-4)GlcNAc(b1-2)[Gal(b1-4)GlcNAc(b1-3)Gal(b1-4)GlcNAc(b1-3)Gal(b1-4)GlcNAc(b1-6)]Man(a1-6)[Gal(b1-4)GlcNAc(b1-3)Gal(b1-4)GlcNAc(b1-3)Gal(b1-4)GlcNAc(b1-2)Man(a1-3)]Man(b1-4)GlcNAc(b1-4)[Fuc(a1-6)]GlcNAc
# Outline: as §1
# [18] = molecular target: Gal(b1-4)GlcNAc(b1-3)Gal(b1-4)GlcNAc(b1-3)Gal(b1-4)GlcNAc(b1-3)Gal(b1-4)GlcNAc(b1-2)Man(a1-3)[Gal(b1-4)GlcNAc(b1-3)Gal(b1-4)GlcNAc(b1-3)Gal(b1-4)GlcNAc(b1-3)Gal(b1-4)GlcNAc(b1-2)Man(a1-6)]Man(b1-4)GlcNAc(b1-4)[Fuc(a1-6)]GlcNAc
# Outline: as §1
# [19] = molecular target: Gal3S(b1-3)[Fuc(a1-4)]GlcNAc
# Outline: as §1
# Gal6S(b1-3)GlcNAc6S = molecular target: Gal6S(b1-3)GlcNAc6S
# Outline: as §1
# [20] = molecular target: GlcNAc(b1-2)Man(a1-3)[GlcNAc(b1-2)Man(a1-6)]Man(b1-4)GlcNAc(b1-4)GlcNAc
# Outline: as §1
# [21] = molecular target: GlcNAc(b1-2)[GlcNAc(b1-4)]Man(a1-3)[GlcNAc(b1-4)][GlcNAc(b1-2)[GlcNAc(b1-6)]Man(a1-6)]Man(b1-4)GlcNAc(b1-4)GlcNAc
# Outline: as §1
# GlcNAc(b1-3)Gal = molecular target: GlcNAc(b1-3)Gal
# Outline: as §1
# [22] = molecular target: GlcNAc(b1-3)Gal(b1-4)GlcNAc(b1-2)Man(a1-3)[GlcNAc(b1-3)Gal(b1-4)GlcNAc(b1-2)Man(a1-6)]Man(b1-4)GlcNAc(b1-4)GlcNAc
# Outline: as §1
# [23] = molecular target: GlcNAc(b1-3)Gal(b1-4)GlcNAc(b1-2)Man(a1-3)[GlcNAc(b1-3)Gal(b1-4)GlcNAc(b1-2)Man(a1-6)]Man(b1-4)GlcNAc(b1-4)[Fuc(a1-6)]GlcNAc
# Outline: as §1
# [24] = molecular target: GlcNAc(b1-3)Gal(b1-4)GlcNAc(b1-3)Gal(b1-4)GlcNAc(b1-2)Man(a1-3)[GlcNAc(b1-3)Gal(b1-4)GlcNAc(b1-3)Gal(b1-4)GlcNAc(b1-2)Man(a1-6)]Man(b1-4)GlcNAc(b1-4)GlcNAc
# Outline: as §1
binder,measurement,setting,value
PpFlo2 (Pichia pastoris) (protein) MGSSHHHHHHSSGLVPRGSHMDDSGNGDNSDTAYGCDITTNAVDGFDATIYQYNANDLRLIRDPTFMSTGYLGRNVLNKISGVTVPGFNIWNPSSRTATVYGVKNVNYYNMVLELKGYFKADVSGDYKLTLSHIDDSSMLFFGKETAFKCCDAGSIPLNEAPTDYSLFTIKPSNQVNSEVISATQYLEAGKYYPVRIVFVNALERARFDFKLTIPSGAVLDDFQNYIYQFGDLDENSCHE,glycan array binding signal (z-score),[1],-0.272
same,glycan array binding signal (z-score),[2],-0.293
same,glycan array binding signal (z-score),[3],-0.288
same,glycan array binding signal (z-score),[4],-0.209
same,glycan array binding signal (z-score),[5],-0.288
same,glycan array binding signal (z-score),[6],-0.297
same,glycan array binding signal (z-score),[7],-0.287
same,glycan array binding signal (z-score),Fuc(a1-3)GlcNAc,-0.292
same,glycan array binding signal (z-score),[8],-0.313
same,glycan array binding signal (z-score),[9],-0.271
same,glycan array binding signal (z-score),[10],-0.23
same,glycan array binding signal (z-score),Gal(b1-3)GalNAc(b1-3)Gal,-0.272
same,glycan array binding signal (z-score),[11],-0.174
same,glycan array binding signal (z-score),[12],-0.273
same,glycan array binding signal (z-score),[13],-0.344
same,glycan array binding signal (z-score),[14],-0.273
same,glycan array binding signal (z-score),[15],-0.297
same,glycan array binding signal (z-score),[16],-0.25
same,glycan array binding signal (z-score),[17],-0.261
same,glycan array binding signal (z-score),[18],-0.243
same,glycan array binding signal (z-score),[19],-0.286
same,glycan array binding signal (z-score),Gal6S(b1-3)GlcNAc6S,-0.286
same,glycan array binding signal (z-score),[20],3.88
same,glycan array binding signal (z-score),[21],0.675
same,glycan array binding signal (z-score),GlcNAc(b1-3)Gal,1.09
same,glycan array binding signal (z-score),[22],4.64
same,glycan array binding signal (z-score),[23],4.49
same,glycan array binding signal (z-score),[24],3.9
